Source: PubChem BioAssay (EPA / NIEHS)
Calls of active or inactive are those of the source. How the source made its calls: active means hit-call score of the fitted dose curve at least 0.9, where 1 is the maximum; inactive means score below 0.9.

These compounds were tested against Heat shock factor protein 1 (Homo sapiens) (UniProt Q00613) (assay: ATG_HSE_CIS: Attagene CIS-FACTORIAL HepG2 Assay for human Heat Shock Transcription Factor 1 (HSE) (AID 2282953)). Conditions: HepG2 HSE cis-reporter, Attagene RNA transcription; actives raise or lower the signal.
Heat shock factor protein 1 (Homo sapiens), sequence (Q00613 whole entry, looked up): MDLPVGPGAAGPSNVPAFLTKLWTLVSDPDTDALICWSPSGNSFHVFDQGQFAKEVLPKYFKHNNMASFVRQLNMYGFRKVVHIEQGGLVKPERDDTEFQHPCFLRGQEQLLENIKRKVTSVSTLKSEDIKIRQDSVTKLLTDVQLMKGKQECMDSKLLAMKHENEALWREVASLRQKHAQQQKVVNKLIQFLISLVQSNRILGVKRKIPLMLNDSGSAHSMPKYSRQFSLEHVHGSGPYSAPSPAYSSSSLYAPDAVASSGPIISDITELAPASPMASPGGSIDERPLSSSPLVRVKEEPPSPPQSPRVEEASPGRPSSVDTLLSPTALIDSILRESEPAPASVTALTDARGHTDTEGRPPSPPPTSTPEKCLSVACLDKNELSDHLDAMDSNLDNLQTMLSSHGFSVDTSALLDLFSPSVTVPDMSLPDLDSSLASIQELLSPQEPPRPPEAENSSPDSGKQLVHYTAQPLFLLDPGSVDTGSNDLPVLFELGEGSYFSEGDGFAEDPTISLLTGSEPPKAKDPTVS
Description: ATG_CIS is a cell-based, multiplexed-readout assay that uses HepG2, a human liver cell line, with measurements taken at 24 hours after chemical dosing in a 24-well plate.ATG_HSE_CIS is one of 52 assay component(s) measured or calculated from the ATG_CIS assay. It is designed to make measurements of mRNA induction, a form of inducible reporter, as detected with fluorescence intensity signals by Reverse transcription polymerase chain reaction (RT-PCR) and Capillary electrophoresis technology.Data from the assay component ATG_HSE_CIS was analyzed into 1 assay endpoint. This assay endpoint, ATG_HSE_CIS, was analyzed with bidirectional fitting relative to DMSO as the negative control and baseline of activity. Using a type of inducible reporter, measures of mRNA for gain or loss-of-signal activity can be used to understand the reporter gene at the transcription factor-level as they relate to the gene HSF1. Furthermore, this assay endpoint can be referred to as a primary readout, because this assay has produced multiple assay endpoints where this one serves a reporter gene function. To generalize the intended target to other relatable targets, this assay endpoint is annotated to the dna binding intended target family, where the subfamily is heat shock protein.
Human liver HepG2 cells are transiently transfected with multiple reporter transcription units (MRTUs) in 6-well plates using FuGene 6 reagent (Roche; 3 ml FuGene/1 mg DNA). The MRTU constructs are regulated by a cis-regulating element (promoter). […] A major difference between the CIS and TRANS system is that in CIS activities of endogenous TFs are measured, whereas the TRANS assay evaluates changes in activities of exogenous, chimeric NR-Gal4 proteins. […] At the end of 24 hour incubation, total RNA was isolated using TriZol reagent (Invitrogen). The isolated RNA is then reverse-transcribed using oligo(dT) primer and Mo-MLV reverse transcriptase (Invitrogen) with DNAse I (Ambion) treatment for 30 min. The one-tenth of the produced cDNA was amplified by PCR using Taq DNA polymerase (Invitrogen) and two reporter sequence-specific primers. The PCR products were fluorescently labeled by primer extension with 6-arboxyfluorescein (6-FAM) 5'-labeled reporter sequence-specific primer (2 min at 95 C, 20 s at 68 C and 10 min at 72 C) and these products were digested with 5U of HpaI (New England Biolabs) for 2h at 37 C. The fragments were purified using Qiaquick PCR columns (Qiagen), analyzed on an ABI 3130xL genetic analyzer (Applied Biosystems) with peak positions identified by using a set of X-rhodamine (ROX)-labeled MapMarker1000 molecular weight standards (BioVentures). The raw capillary electrophoresis data was processed using Attagraph software (Attagene).
With `FC(F)C(F)(F)OCC(Cn1cncn1)c1ccc(Cl)cc1Cl` (stereo not given) the AC50 was 81.4 µM (active).
In the case of `CNC(=O)ON=C(C)SC`, the outcome is reported as “inactive”.
`CCCOCC(=Nc1ccc(Cl)cc1C(F)(F)F)n1ccnc1` was tested, and the outcome was “inactive”.
With `CCCCOC(=O)[C@@H](C)Oc1ccc(Oc2ccc(C#N)cc2F)cc1` the outcome was “inactive”.
In the case of `CCOP(=S)(OCC)Oc1ccc([N+](=O)[O-])cc1`, the outcome is reported as “inactive”.
`CCc1cccc(CC)c1N(COC)C(=O)CCl` was tested, and the outcome was “inactive”.
`CON=C(C(=O)OC)c1ccccc1CON=C(C)c1cccc(C(F)(F)F)c1` was tested, and the AC50 was 24.1 µM (active).
For `CCCOc1nn(C(=O)NS(=O)(=O)c2ccccc2C(=O)OC)c(=O)n1C`, the outcome was “inactive”.
For `CC(C)=CC1C(C(=O)OCN2C(=O)C3=C(CCCC3)C2=O)C1(C)C` (stereo not given), the AC50 was 93.9 µM (active).
`Cc1ccn2nc(S(=O)(=O)Nc3c(F)cccc3F)nc2n1` was tested, and the outcome was “inactive”.
`CN1COCN(Cc2cnc(Cl)s2)C1=N[N+](=O)[O-]` was tested, and the outcome was “inactive”.
`C#CCC1=C(C)C(OC(=O)C2C(C=C(C)C)C2(C)C)CC1=O` (stereo not given) was tested, and the AC50 was 74.8 µM (active).
With `COP(=O)(NC(C)=O)SC` (stereo not given) the outcome was “inactive”.
With `CNc1cnn(-c2cccc(C(F)(F)F)c2)c(=O)c1Cl` the AC50 was 10.4 µM (active).
`CCCSP(=O)(OCC)SCCC` was tested, and the outcome was “inactive”.
For `CC1(C(=O)Nc2ccc(O)c(Cl)c2Cl)CCCCC1`, the outcome was “inactive”.
In the case of `S=C1NCCN1`, the outcome is reported as “inactive”.
In the case of `CSC1=N[C@@](C)(c2ccccc2)C(=O)N1Nc1ccccc1`, the outcome is reported as “inactive”.
With `O=[N+]([O-])c1cc(C(F)(F)F)c(Cl)c([N+](=O)[O-])c1Nc1ncc(C(F)(F)F)cc1Cl` the outcome was “inactive”.
With `Nc1c(Cl)cc([N+](=O)[O-])cc1Cl` the outcome was “inactive”.
For `CCC(CC)Nc1c([N+](=O)[O-])cc(C)c(C)c1[N+](=O)[O-]`, the outcome was “inactive”.
In the case of `CCCCN(CC)c1c([N+](=O)[O-])cc(C(F)(F)F)cc1[N+](=O)[O-]`, the outcome is reported as “inactive”.
In the case of `CCC(=NOC/C=C/Cl)C1=C(O)CC(C2CCOCC2)CC1=O` (stereo not given), the outcome is reported as “inactive”.
For `CCCSP(=O)(OCC)Oc1ccc(Br)cc1Cl` (stereo not given), the outcome was “inactive”.
With `CC(C1CC1)C(O)(Cn1cncn1)c1ccc(Cl)cc1` (stereo not given) the outcome was “inactive”.
With `CCCCSP(=O)(SCCCC)SCCCC` the outcome was “inactive”.
`O=c1ccc(=O)[nH][nH]1` was tested, and the outcome was “inactive”.
In the case of `CC1=NNC(=O)N(/N=C/c2cccnc2)C1`, the outcome is reported as “inactive”.
With `O=C(O)c1cc(Oc2ccc(C(F)(F)F)cc2Cl)ccc1[N+](=O)[O-]` the outcome was “inactive”.
For `CC(C)[C@H](C(=O)O[C@H](C#N)c1cccc(Oc2ccccc2)c1)c1ccc(Cl)cc1`, the outcome was “inactive”.
In the case of `COP(=O)(OC)C(O)C(Cl)(Cl)Cl` (stereo not given), the outcome is reported as “inactive”.
`CN(C)NC(=O)CCC(=O)O` was tested, and the outcome was “inactive”.
With `COP(=O)(OC)SCn1c(=O)oc2cc(Cl)cnc21` the outcome was “inactive”.
In the case of `CCOP(=O)(SC(C)CC)N1CCSC1=O` (stereo not given), the outcome is reported as “inactive”.
With `CCOP(=S)(OCC)Oc1ccc2c(C)c(Cl)c(=O)oc2c1` the outcome was “inactive”.
`Cc1cc(C2CC2)nc(Nc2ccccc2)n1` was tested, and the outcome was “inactive”.
For `CCOC(=O)CC(SP(=O)(OC)OC)C(=O)OCC` (stereo not given), the outcome was “inactive”.
In the case of `COc1ccc(C(=CC(=O)N2CCOCC2)c2ccc(Cl)cc2)cc1OC`, the outcome is reported as “inactive”.
For `CSc1nnc(C(C)(C)C)c(=O)n1N`, the outcome was “inactive”.
`CCOP(=S)(OCC)SCCSCC` was tested, and the outcome was “inactive”.
